Measurements as given in the supplement of paper PMC8253809.

Each compound was assayed on DIPGX29 (H3.3 K27M diffuse intrinsic pontine glioma line) (assay: growth inhibition (% activity, log2 RLU normalised to DMSO / staurosporine); higher = more growth inhibition). Settings: 33 µM.
How it was run: (§1)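 The growth-inhibition value comes from CellTiter-Glo luminescence, log2-transformed, normalised per plate to % activity between solvent and positive control wells, and taken as the median over replicates. Treatment of pHGG cell lines and H9-derived neural stem cells with approved drugs was at a single final concentration of about 33 μM, in triplicate, for 7 days at 37 °C, 5% CO2.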

Row | Structure (SMILES) | growth inhibition [%]
1 | CNC(=O)c1ccc(N2C(=S)N(c3ccc(C#N)c(C(F)(F)F)c3)C(=O)C2(C)C)cc1F | 0.905
2 | O=c1oc2cc(O)ccc2s1 | 1.14
3 | CN1CCC(=C2c3ccccc3CC(=O)c3sccc32)CC1 | -0.432
4 | CC1=C(C(=O)OC(C)C)C(c2cccc([N+](=O)[O-])c2)C(C(=O)OC2CN(C(c3ccccc3)c3ccccc3)C2)=C(N)N1 (stereo not drawn) | 9.28
5 | C[C@H]1C[C@@H]2[C@H]([C@@H](O)C[C@@]3(C)[C@H]2CC[C@]3(O)C(=O)CO)[C@@]2(C)C=CC(=O)C=C12 | -0.195
6 | C[C@@H]1CC(=O)NN=C1c1ccc(NN=C(C#N)C#N)cc1 | 1.15
7 | Cc1cnc(NC(=O)C2=C(O)c3ccccc3S(=O)(=O)N2C)s1 | -1.57
8 | CCCCCCCCCCCCCCCC[N+](C)(C)CCN(Cc1ccc(OC)cc1)c1ncccn1 | 59.2
9 | CC(C)OC(=O)OCOP(=O)(CO[C@H](C)Cn1cnc2c(N)ncnc21)OCOC(=O)OC(C)C | -0.149
10 | C#CCC(Cc1cnc2nc(N)nc(N)c2n1)c1ccc(C(=O)N[C@@H](CCC(=O)O)C(=O)O)cc1 (stereo partly drawn) | 10.7
11 | CCOC(=O)CCC(=O)O[C@H]1[C@H](O[C@@H]2[C@@H](C)[C@H](O[C@H]3C[C@@](C)(OC)[C@@H](O)[C@H](C)O3)[C@@H](C)C(=O)O[C@H](CC)[C@@](C)(O)[C@H](O)[C@@H](C)C(=O)[C@H](C)C[C@@]2(C)O)O[C@H](C)C[C@@H]1N(C)C | -2.45
12 | Nc1cc(C(Cl)=C(Cl)Cl)c(S(N)(=O)=O)cc1S(N)(=O)=O | 0.128
13 | CCCCC(CC)CN=C(N)N=C(N)NCCCCCCNC(N)=NC(N)=NCC(CC)CCCC (stereo not drawn) | 57.1
14 | C[N+](C)(C)CCCCCC[N+](C)(C)C | -5.28
15 | CC(C)CN(C[C@@H](O)[C@H](Cc1ccccc1)NC(=O)O[C@H]1CO[C@H]2OCC[C@H]21)S(=O)(=O)c1ccc(N)cc1 | -2.82
16 | NCCc1c[nH]cn1 | -0.622
17 | c1ccc2c(CC3=NCCN3)cccc2c1 | 0.509
18 | C=CCc1cc(OC)c(O)c(C(=O)NCCO)c1 | -2.1
19 | COc1cc2/c(=N/c3ccc(Br)cc3F)nc[nH]c2cc1OCC1CCN(C)CC1 | 11.5
20 | Clc1ccc(C(Cn2ccnc2)OCc2csc3c(Cl)cccc23)c(Cl)c1 (stereo not drawn) | 2.06

Row | Structure (SMILES) | growth inhibition [%]
21 | OCCOCCN1CCN(C2=Nc3ccccc3Sc3ccccc32)CC1 | 0.62
22 | CC(C)(C)c1cc(C(C)(C)C)c(NC(=O)c2c[nH]c3ccccc3c2=O)cc1O | 7.53
23 | Nc1ccc(/N=N/c2ccccc2)c(N)n1 | -3.96
24 | CC1(C)O[C@@H]2C[C@H]3[C@@H]4CCC5=CC(=O)C=C[C@]5(C)[C@@]4(F)[C@@H](O)C[C@]3(C)[C@]2(C(=O)CO)O1 | 1.92
25 | C[C@H]1c2cccc(O)c2C(=O)C2=C(O)[C@]3(O)C(=O)C(C(N)=O)=C(O)[C@@H](N(C)C)[C@@H]3[C@@H](O)[C@@H]21 | 0.731
26 | CCc1cc2c(cc1CC)CC(NC[C@H](O)c1ccc(O)c3[nH]c(=O)ccc13)C2 | -0.957
27 | COc1cc2c(cc1O)CC[C@@H]1[C@@H]2CC[C@]2(C)[C@@H](O)CC[C@@H]12 | 9.48
28 | CN(CCOc1ccc(NS(C)(=O)=O)cc1)CCc1ccc(NS(C)(=O)=O)cc1 | -2.77
29 | NC[C@H](O)c1ccc(O)c(O)c1 | 1.26
30 | NC(=O)C(c1ccccc1)(c1ccccc1)[C@@H]1CCN(CCc2ccc3c(c2)CCO3)C1 | 2.96
31 | O=C(O)c1ccc(-n2nc(-c3ccccc3O)nc2-c2ccccc2O)cc1 | -3.59
32 | CN(C/C=C/c1ccccc1)Cc1cccc2ccccc12 | 1.23
33 | CC(C)/N=c1\cc2n(-c3ccc(Cl)cc3)c3ccccc3nc-2cc1Nc1ccc(Cl)cc1 | 12.5
34 | Nc1ccc(C(=O)O)c(O)c1 | 0.612
35 | CN1CCN(CCCN2c3ccccc3Sc3ccc(Cl)cc32)CC1 | 4.66
36 | O=c1ccn([C@@H]2O[C@H](CO)[C@@H](O)[C@H]2O)c(=O)[nH]1 | -0.716
37 | Oc1c(Cl)cc(Cl)c2cccnc12 | 4.67
38 | COC1C(O)CC(=O)OC(C)CC=CC=CC(OC2CCC(N(C)C)C(C)O2)C(C)CC(CC=O)C1OC1OC(C)C(OC2CC(C)(O)C(O)C(C)O2)C(N(C)C)C1O (stereo not drawn) | 0.981
39 | CC[C@H](C)C[C@H](C)CCCCCCCCC(=O)N[C@H]1C[C@@H](O)[C@@H](NCCN)NC(=O)[C@@H]2[C@@H](O)CCN2C(=O)[C@H]([C@H](O)CCN)NC(=O)[C@H]([C@H](O)[C@@H](O)c2ccc(O)cc2)NC(=O)[C@@H]2C[C@@H](O)CN2C(=O)[C@H]([C@@H](C)O)NC1=O | -0.204

Each compound was assayed on DIPGX37 (H3.3 K27M diffuse intrinsic pontine glioma line) in the same assay as above. Settings: 33 µM.
How it was run: as §1

Row | Structure (SMILES) | growth inhibition [%]
40 | CNC(=O)c1ccc(N2C(=S)N(c3ccc(C#N)c(C(F)(F)F)c3)C(=O)C2(C)C)cc1F | -0.457
41 | O=c1oc2cc(O)ccc2s1 | 3.19
42 | CN1CCC(=C2c3ccccc3CC(=O)c3sccc32)CC1 | 0.985
43 | CC1=C(C(=O)OC(C)C)C(c2cccc([N+](=O)[O-])c2)C(C(=O)OC2CN(C(c3ccccc3)c3ccccc3)C2)=C(N)N1 (stereo not drawn) | 5.94
44 | C[C@H]1C[C@@H]2[C@H]([C@@H](O)C[C@@]3(C)[C@H]2CC[C@]3(O)C(=O)CO)[C@@]2(C)C=CC(=O)C=C12 | 0.838
45 | C[C@@H]1CC(=O)NN=C1c1ccc(NN=C(C#N)C#N)cc1 | -0.996
46 | Cc1cnc(NC(=O)C2=C(O)c3ccccc3S(=O)(=O)N2C)s1 | 2.24
47 | CCCCCCCCCCCCCCCC[N+](C)(C)CCN(Cc1ccc(OC)cc1)c1ncccn1 | 55.6
48 | CC(C)OC(=O)OCOP(=O)(CO[C@H](C)Cn1cnc2c(N)ncnc21)OCOC(=O)OC(C)C | -0.362
49 | C#CCC(Cc1cnc2nc(N)nc(N)c2n1)c1ccc(C(=O)N[C@@H](CCC(=O)O)C(=O)O)cc1 (stereo partly drawn) | 6.3
50 | CCOC(=O)CCC(=O)O[C@H]1[C@H](O[C@@H]2[C@@H](C)[C@H](O[C@H]3C[C@@](C)(OC)[C@@H](O)[C@H](C)O3)[C@@H](C)C(=O)O[C@H](CC)[C@@](C)(O)[C@H](O)[C@@H](C)C(=O)[C@H](C)C[C@@]2(C)O)O[C@H](C)C[C@@H]1N(C)C | -0.105
51 | Nc1cc(C(Cl)=C(Cl)Cl)c(S(N)(=O)=O)cc1S(N)(=O)=O | 3.1
52 | CCCCC(CC)CN=C(N)N=C(N)NCCCCCCNC(N)=NC(N)=NCC(CC)CCCC (stereo not drawn) | 60.6
53 | C[N+](C)(C)CCCCCC[N+](C)(C)C | -1.26
54 | CC(C)CN(C[C@@H](O)[C@H](Cc1ccccc1)NC(=O)O[C@H]1CO[C@H]2OCC[C@H]21)S(=O)(=O)c1ccc(N)cc1 | -0.683
55 | NCCc1c[nH]cn1 | 0.871
56 | c1ccc2c(CC3=NCCN3)cccc2c1 | 1.82
57 | C=CCc1cc(OC)c(O)c(C(=O)NCCO)c1 | 0.086
58 | COc1cc2/c(=N/c3ccc(Br)cc3F)nc[nH]c2cc1OCC1CCN(C)CC1 | 2.67
59 | Clc1ccc(C(Cn2ccnc2)OCc2csc3c(Cl)cccc23)c(Cl)c1 (stereo not drawn) | 3.55

Row | Structure (SMILES) | growth inhibition [%]
60 | OCCOCCN1CCN(C2=Nc3ccccc3Sc3ccccc32)CC1 | 0.529
61 | CC(C)(C)c1cc(C(C)(C)C)c(NC(=O)c2c[nH]c3ccccc3c2=O)cc1O | 4.87
62 | Nc1ccc(/N=N/c2ccccc2)c(N)n1 | -2.54
63 | CC1(C)O[C@@H]2C[C@H]3[C@@H]4CCC5=CC(=O)C=C[C@]5(C)[C@@]4(F)[C@@H](O)C[C@]3(C)[C@]2(C(=O)CO)O1 | 0.771
64 | C[C@H]1c2cccc(O)c2C(=O)C2=C(O)[C@]3(O)C(=O)C(C(N)=O)=C(O)[C@@H](N(C)C)[C@@H]3[C@@H](O)[C@@H]21 | -0.495
65 | CCc1cc2c(cc1CC)CC(NC[C@H](O)c1ccc(O)c3[nH]c(=O)ccc13)C2 | -0.915
66 | COc1cc2c(cc1O)CC[C@@H]1[C@@H]2CC[C@]2(C)[C@@H](O)CC[C@@H]12 | 1.66
67 | CN(CCOc1ccc(NS(C)(=O)=O)cc1)CCc1ccc(NS(C)(=O)=O)cc1 | -1.46
68 | NC[C@H](O)c1ccc(O)c(O)c1 | 2.54
69 | NC(=O)C(c1ccccc1)(c1ccccc1)[C@@H]1CCN(CCc2ccc3c(c2)CCO3)C1 | 2.86
70 | O=C(O)c1ccc(-n2nc(-c3ccccc3O)nc2-c2ccccc2O)cc1 | -2.58
71 | CN(C/C=C/c1ccccc1)Cc1cccc2ccccc12 | -0.956
72 | CC(C)/N=c1\cc2n(-c3ccc(Cl)cc3)c3ccccc3nc-2cc1Nc1ccc(Cl)cc1 | 10.3
73 | Nc1ccc(C(=O)O)c(O)c1 | 1.18
74 | CN1CCN(CCCN2c3ccccc3Sc3ccc(Cl)cc32)CC1 | 1.44
75 | O=c1ccn([C@@H]2O[C@H](CO)[C@@H](O)[C@H]2O)c(=O)[nH]1 | -1.37
76 | Oc1c(Cl)cc(Cl)c2cccnc12 | 3.08
77 | COC1C(O)CC(=O)OC(C)CC=CC=CC(OC2CCC(N(C)C)C(C)O2)C(C)CC(CC=O)C1OC1OC(C)C(OC2CC(C)(O)C(O)C(C)O2)C(N(C)C)C1O (stereo not drawn) | 1.73
78 | CC[C@H](C)C[C@H](C)CCCCCCCCC(=O)N[C@H]1C[C@@H](O)[C@@H](NCCN)NC(=O)[C@@H]2[C@@H](O)CCN2C(=O)[C@H]([C@H](O)CCN)NC(=O)[C@H]([C@H](O)[C@@H](O)c2ccc(O)cc2)NC(=O)[C@@H]2C[C@@H](O)CN2C(=O)[C@H]([C@@H](C)O)NC1=O | -0.0661
